# Records with an inconclusive call do not appear. A number with no mark means an inactive call. The source made the active and inactive calls. Calls follow the shape of the dose curve; as a rule, active = well fitted inhibition curve with a large enough effect; inconclusive = small, poorly fitted or top-dose-only effect; inactive = flat fitted curve, though single readings scatter.
# System: KB-3-1
# Experiment: Cytotoxic Profiling of Annotated Libraries Using Quantitative High-Throughput Screening (AID 1296008); also: nearly all actives have a fitted effect of over 60% in size
# Conditions: Five cell lines viability, CellTiter-Glo ATP luminescence, 48-72 h; max response: active compounds read low
# Outline: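 Compounds were pin-transferred onto cells and incubated 48 or 72 hr at 37 degree Celsius, 95% humidity. CellTiter-Glo was added, plates sat 10 min at room temperature, then ATP-coupled luminescence was imaged as the viability read-out.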
# % is scaled to controls: 0 for no effect and ±100 for the full control effect; potency is read from the fitted curve at half-maximal effect.
Structure (SMILES),max response [%],outcome,Potency
C/C=C(/C)C1C=CC2CC(C)CC(C)C2C1/C(O)=C1\C(=O)NC(CC(C)(O)C(=O)O)C1=O (centres undefined),4.77,,
CS[C@]1(CO)C(=O)N2[C@H]3C(=CC=C[C@@H]3O)C[C@@]2(SC)C(=O)N1C,,inactive,
COc1ccc2c3c4n(c2c1)[C@@H](C=C(C)C)OOC(C)(C)C[C@@H]4N1C(=O)[C@@H]2CCCN2C(=O)[C@]1(O)[C@H]3OCC=C(C)C,8.3,,
CC1=CC2/C=C(\C)CCCC(O)/C=C/C(=O)OC23C(=O)NC(CC(C)C)C3C1C (centres undefined),,inactive,
C=CC(C)(C)c1[nH]c2c(CC=C(C)C)cc(CC=C(C)C)cc2c1C[C@@H]1NC(=O)[C@H](C)NC1=O,,inactive,
COc1cc(O)c2c(c1)/C=C/C[C@@H](O)[C@@H](O)C(=O)CCC[C@H](C)OC2=O,5.8,,
CC(=O)O[C@H]1CC[C@H]2[C@@H]3CC[C@H]4CC(=O)C=C(C)[C@]4(C)[C@H]3CC[C@]12C,7.22,,
COc1cc(N2CCN(C)CC2)ccc1N,-1.04,,
COCC(C(=O)OC1CC2CCC(C1)N2C)c1ccccc1 (centres undefined),,inactive,
N#CC(O[C@@H]1O[C@H](CO)[C@@H](O)[C@H](O)[C@H]1O)c1ccccc1 (some centres undefined),0.785,,
CC[C@H]1C2CC3[C@@H]4N(C)c5ccccc5[C@]45C[C@@H]([C@H]2[C@H]5O)N3[C@H]1O,2.51,,
NC(=O)c1ncn2c1CN=C(c1ccccc1Br)c1cc(F)ccc1-2,5.47,,
Cc1c(N2C(=O)[C@@H]3[C@H](O)CCN3C2=O)ccc(C#N)c1Cl,-9.81,,
CC(=O)O[C@@H]1[C@H]2CC[C@H]3[C@@](C)(O)[C@@H]4C[C@H](O)C(C)(C)[C@@]4(O)[C@H](O)C[C@@]13C[C@@]2(C)O,2.41,,
CC(=O)N1N=C(c2ccc(N)cc2)c2cc3c(cc2C[C@H]1C)OCO3,6.29,,
COC(=O)[C@]12CCCC(C)(C)C1CCc1cc(C(C)C)c(O)c(O)c12 (some centres undefined),-12.9,,
COc1ccc(CN(C(=O)[C@@H](N)Cc2c(C)cc(C(N)=O)cc2C)[C@@H](C)c2ncc(-c3ccccc3)[nH]2)cc1C(=O)O,2.03,,
C=CC/C=C\C/C=C\CCCCCCCc1cc(O)cc(O)c1,-0.409,,
CN1C2CCC1CC(OC(=O)N1Cc3ccccc3NC1=O)C2 (centres undefined),-1.51,,
COC(=O)CC1CC2(C(=O)c3c(O)cccc3C2(O)C(=O)OC)C(C)O1 (centres undefined),3.88,,

Structure (SMILES),max response [%],outcome,Potency
c1cncc(OC[C@@H]2CCN2)c1,-3.57,,
Cc1c(Cl)c(OCC(=O)N2CCN(C)CC2)nc2sc(C(=O)NC3CC3)c(N)c12,,inactive,
CN1CCc2cc3c(cc2C1C1OC(=O)c2c1ccc1c2OCO1)OCO3 (centres undefined),-4.22,,
C#CCO[C@H]1CN2CCC1CC2,2.91,,
CC1CCCC(O)CC(=O)Cc2cc(O)cc(O)c2C(=O)O1 (centres undefined),8.3,,
COc1ccsc1CNCC[C@@]1(c2ccccn2)CCOC2(CCCC2)C1,9.07,,
C1=C(c2cnc[nH]2)c2ccsc2CC1,-3.3,,
CC1=CC2(O)/C=C/C(C)(O)C(O)C(O)/C=C/C(=O)OC23C(=O)NC(CC(C)C)C3C1C (centres undefined),,inactive,
C/C=C1/CN2CC[C@]34C(=Nc5ccc(OC)cc53)C2C[C@@H]1C4(CO)C(=O)OC (some centres undefined),0.853,,
Cc1cccc(NC(=O)N[C@H]2CN(C)c3ccccc3C(c3ccccc3)=N2)c1,6.39,,
Oc1ccc2c3c1O[C@H]1c4[nH]c5c(N=C=S)cccc5c4C[C@@]4(O)[C@@H](C2)N(CC2CC2)CC[C@]314,-18.9,,
CO[C@@H]1[C@H](O)[C@@H](O[C@@H]2C[C@H]3CC[C@@H]4C(CC[C@]5(C)[C@@H](C6=CC(=O)OC6)CC[C@]45O)[C@@]3(C)[C@H](O)C2)O[C@H](C)[C@@H]1O (some centres undefined),,,448 nM (active)
C[C@@H]1CCC/C=C/[C@H]2C[C@@H](O)C[C@@H]2[C@@H](O)/C=C/C(=O)O1,,,146 nM (active)
C[C@]12CCC(=O)C=C1CC[C@@H]1[C@@H]2[C@@H](O)C[C@]2(C)C(=O)CC[C@@H]12,6.55,,
CCC(C)(O)C1(C(=O)O)COC(=O)C1 (centres undefined),,inactive,
COC(=O)C1=COC(C)C2CN3CCC4(C(=O)Nc5ccccc54)C3CC12 (centres undefined),-8.2,,
CC1(C)C(=O)N(c2ccc(C#N)c(C(F)(F)F)c2)C(=O)N1CCCCO,-3.73,,
O=C1N[C@@H](Cc2ccccc2)CN2CCCC[C@@H]12,1.17,,
CN1C(=O)CN=C(c2ccccc2Cl)c2cc(Cl)ccc21,-0.99,,
